The list is not random: actives were taken first. Their share in the collection is about 3.5%.
FBW7 act: activators of human E3 ligase FBW7 | AlphaScreen FBW7–phospho-cyclin E peptide binding, activator screen | normalized activity (activation), % at 26.1 µM | 650,000 tested, 0.13% active; in the data active = normalized activity above about 1.9%;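 note: purified mutant Fbw7 with reduced substrate affinity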
TEAD-YAP inh: TEAD-YAP interaction inhibition; 640,000 tested, 1.4% active; inhibition, % at 9.12 µM; HEK-TIYL cells, TEAD-Gal4/YAP UAS-luciferase luminescence; AID 1259422; in the data active = inhibition above about 32%
GPR151 activ: activators of human GPR151 | PathHunter beta-arrestin GPR151 cells, luminescence | activation, % at 11.2 µM | 650,000 tested, 1% active | AID 1508602; in the data active = activation above about 4.9%
MITF primary: blocks human microphthalmia-associated transcription factor; 650,000 tested, 0.91% active; AlphaScreen MITF homodimerization, bead proximity signal; AID 1259374; O75030; inhibition, % at 2.6 µM; in the data active = inhibition above about 50%
GPR151 confirm: human GPR151 activation, confirmation screen; shares compounds with GPR151 activ; GPR151 PathHunter beta-arrestin cells, luminescence, 90 min; % of EA-reagent control over plate median; activation, % at 11.2 µM; 6,700 tested, under 10 active; AID 1508609;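 active = mean percent activation across replicates above the confirmation screen cutoff of 4.91%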
GPR119 counter: activates human GPR119 in a GPR151 counter-screen; AID 1508611; shares compounds with GPR151 activ; 6,700 tested, 0.3% active; GPR119 PathHunter beta-arrestin cells, luminescence, 90 min; 0 = compound-well median, 100 = enzyme-acceptor control; activation, % at 11.2 µM;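 active = mean percent activation in the counterscreen above 29.09%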;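 note: counterscreen on off-target GPR119 to flag nonselective hits from the GPR151 activator screen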
Of the large screens only hits and unclear results are named; the others gave an inactive call (follow-up assays come after a bar, where shown).

COc1ccccc1CCN1C(=O)CCC1CCNCCOc1ccccc1 (centres undefined)	GPR151 activ 7.1 | GPR151 confirm inactive | GPR119 counter inactive
COc1ccc(CCNc2cc(-c3ccc(N4CCN(C)CC4)cc3)ncn2)cc1	GPR151 activ 6.9 | GPR151 confirm inactive | GPR119 counter inactive
Cc1ccc(NC(=O)C(=O)N/N=C/c2ccc([N+](=O)[O-])cc2)cc1C	GPR151 activ 15 | GPR151 confirm inactive | GPR119 counter inactive
COc1nc(NC(=O)NS(=O)(=O)c2ccccc2C)nc(C(Cl)(Cl)Cl)n1	none
O=C(CCCC(=O)N(CC(=O)NC1CCCCC1)CC1CCCO1)Nc1ccccn1 (centres undefined)	GPR151 activ 8.7 | GPR151 confirm inactive | GPR119 counter inactive
CC(C)NC(=O)c1cccc(NC(=O)Nc2ccc(-c3cn[nH]c3)cc2OCCN(C)C)c1	GPR151 activ 5.3 | GPR151 confirm inactive | GPR119 counter inactive
O=C(CCN1C(=O)/C(=C/C=C/c2ccccc2)SC1=S)Nc1ccccn1	none
CCc1ccc(OCC(=O)NCc2ccccc2OC)cc1	GPR151 activ 5.1 | GPR151 confirm inactive | GPR119 counter inactive
COC(=O)c1c(NC(=O)c2ccc(Cl)cc2Cl)sc2c1C(C(=O)OC)CC2 (centres undefined)	none
CCSc1sc(CC)cc1C1C(C#N)=C(N)N(N(C)C)C2=C1C(=O)CC(C)(C)C2 (centres undefined)	GPR151 activ 5.5 | GPR151 confirm inactive | GPR119 counter inactive
CCOc1cc(CN2CCN(S(=O)(=O)Cc3ccccc3)CC2)ccc1OC	none
O=c1oc(-c2cccc(-c3nc4ccc(Br)cc4c(=O)o3)c2)nc2ccc(Br)cc12	none
OCC1(CCOc2ccccc2)CCN(Cc2cnc(N3CCCC3)s2)CC1	none
CCOc1cc(C2C(C(=O)OC)=CN(C(C)C)C=C2C(=O)OC)cc(Br)c1O	GPR151 activ 7.2 | GPR151 confirm inactive | GPR119 counter inactive
O=C(Nc1nncs1)c1cccc(I)c1	GPR151 activ 5.4 | GPR151 confirm inactive | GPR119 counter inactive
O=C(COC(=O)c1cc(S(=O)(=O)N2CCOCC2)ccc1F)Nc1cccc(F)c1	GPR151 activ 6.5 | GPR151 confirm inactive | GPR119 counter inactive
COc1ccc(NC(=O)CCS(=O)(=O)c2ccc3c(c2)SCC(=O)N3)cc1Cl	GPR151 activ 5.2 | GPR151 confirm inactive | GPR119 counter inactive
COc1cc(C(=O)Nc2ccc(C)c(C)c2)cc(OC)c1OC	none
N#CCc1c(C#N)c(N)nc(N2CCN(C(=O)c3ccco3)CC2)c1C#N	none
CCOc1ccccc1OCCCCN1CCOCC1	none
c1ccc(Nc2nc(Nc3ncccn3)nc3c2ncn3-c2ccsc2)cc1	none
O=C(Nc1c2c(nn1-c1ccc(F)cc1)CS(=O)(=O)C2)c1ccccc1I	none
CC(C)Oc1ccc(NC(=O)CCN2C(=O)c3cccc([N+](=O)[O-])c3C2=O)cc1	none
COC(=O)c1cc(S(=O)(=O)Nc2ccc(C)cc2Cl)cn1C	none
CC(C)n1c(Nc2ccc(N3CCOCC3)cc2)nc2c(Nc3ccc(N4CCOCC4)cc3)ncnc21	none
N#Cc1ccc(Oc2ccc(NC(=O)/C=C\C(=O)O)cc2)cc1	GPR151 activ 5.3 | GPR151 confirm inactive | GPR119 counter inactive
O=C(CNC(=O)C1CCCCC1)NNC(=O)C(c1ccccc1)c1ccccc1	none
Cc1ccc(-c2c(C)sc3ncn(CC(=O)O)c(=O)c23)cc1C	none
Cc1ccc(N2C(=N)S/C(=C/c3sccc3C)C2=O)cc1C	none
CCN1CCN(C(=O)c2ccc(OC)c([N+](=O)[O-])c2)CC1	GPR151 activ 7.4 | GPR151 confirm inactive | GPR119 counter inactive
N/C(=N\OC(=O)c1ccc(F)cc1)c1ccc(Cl)cc1	none
Cc1nn(Cc2ccccc2)c(Cl)c1/C=N/Nc1ccc(S(N)(=O)=O)cc1[N+](=O)[O-]	GPR151 activ 5.2 | GPR151 confirm inactive | GPR119 counter inactive
CCc1ccc(-n2c(SCC(=O)Nc3ccc(C)cc3)nc3n[nH]c(C)c3c2=N)cc1	none
CCOc1ccc(/C=C2\SC(=S)N(CC(=O)Nc3ccc(O)cc3)C2=O)cc1	GPR151 activ 5.7 | GPR151 confirm inactive | GPR119 counter inactive
O=C(c1c(-c2ccccc2)oc2ccc(O)cc12)N1CCCCC1	GPR151 activ 4.9 | GPR151 confirm inactive | GPR119 counter inactive
COc1cc(CN2CCN(CC3CC=CCC3)CC2)cc(OC)c1O (centres undefined)	none
Cc1cc(C(=O)N/N=C/c2ccccc2O)n[nH]1	none

Compound activity (PubChem BioAssay)
